The results in this text go back to PubChem BioAssay (Tox21).

Values joined by “and” are separate entries in the source; they are usually repeats but may differ in a detail not shown here. Equal entries are not always repeated. Records with an inconclusive call do not appear. A structure can be active in one record and inactive in another. Active and inactive are the calls of the source. Unless noted, calls follow the shape of the dose curve; as a rule, active = well fitted curve in the direction sought with a large enough effect in the repeat runs; inconclusive = weak or mixed curves; inactive = no such curve, though single readings can be large; an effect the other way counts as inactive or inconclusive.

The nature of assay [1]: qHTS assay to identify small molecule agonists of H2AX (AID 1224845; active = well fitted activation curve with a large enough effect in the signal ratio in the repeat runs, not every such curve was filed as active; the % refers to the signal ratio). In short, it runs like this: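 Wild-type CHO-K1 cells plated overnight, then exposed 3 hr at 37C to compounds at 15 concentrations (0.76% DMSO). Lysed, then HTRF anti-pH2AX(S139)-cryptate/anti-H2AX-d2 detection after 24 hr at room temperature; emissions 665 and 620 nm.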
For orientation: In qHTS, concentration-response curves come from the screen itself.

Assay [2] is described as follows: qHTS assay to identify small molecule agonists of the hypoxia (HIF-1) signaling pathway (AID 1224846; active = well fitted activation curve with a large enough effect in the signal ratio in the repeat runs, not every such curve was filed as active; the % refers to the signal ratio; also: potency is read from the fitted curve at half-maximal effect). In short, it runs like this:
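Agonist mode reporter screen. ME-180 cells stably expressing bla under HRE control received test compounds in DMSO for 17 hrs (37C, 5% CO2), and beta-lactamase activity was then detected with the CCF4-AM FRET substrate.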

Assay [3] in a line: qHTS assay to identify small molecule agonists of H2AX - cell viability counter screen (AID 1224847; calls by dose curve; also: nearly all actives have a fitted effect of over 30% in size; also: potency is read from the fitted curve at half-maximal effect). The essentials:
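CHO-K1 cells plated overnight at 37C, then exposed 3 h at 37C to compounds at 15 concentrations (0.76% DMSO final). Viability by CellTiter-Glo luminescence after 30 min at room temperature.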

The nature of assay [4]: qHTS assay to identify small molecule antagonists of the estrogen related receptor (ERR) signaling pathway from Tox21 library (AID 1224848). Also: nearly all actives have a fitted effect of over 50% in size. Also: potency is read from the fitted curve at half-maximal effect. In short, it runs like this:
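First, 2,000 ERR cells per well were plated and held 6 h at 37 C/5% CO2. Next, compounds in DMSO were pinned in and left 18 h at 37 C. Finally, ONE-Glo was added and luminescence read after 30 min at room temperature.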

A short description of assay [5]: qHTS assay to identify small molecule agonists of the estrogen related receptor (ERR) signaling pathway from Tox21 library (AID 1224849; calls by dose curve; also: nearly all actives have a fitted effect of over 15% in size). Particulars: ERR reporter cell line, ONE-Glo luciferase, 18 h. The essentials: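 Quantitative HTS in agonist format: NTP ERR cell line, compounds transferred in DMSO after 6 h plating, 18 h incubation at 37 C, ONE-Glo luminescence endpoint.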

The nature of assay [6]: qHTS RealTime-Glo MT Cell Viability Assay in HepG2 cells - 24 hour (AID 1224867). Also: nearly all actives have a fitted effect of over 50% in size. In short, it runs like this:
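Compound treatment began 5 h after plating HepG2 cells (600/well) with NanoLuc luciferase and prosubstrate. Plates stayed at 37 C for 40 h; luminescence was captured at six time points, 0 h through 40 h.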

The nature of assay [7]: qHTS RealTime-Glo MT Cell Viability Assay in HEK293 cells - 32 hour (AID 1224868). Also: nearly all actives have a fitted effect of over 50% in size. Also: potency is read from the fitted curve at half-maximal effect. The essentials: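 Quantitative high-throughput screen of the Tox21 10K library in HEK293: cells and RealTime-Glo reagents plated together, compound added at 5 h, luminescence monitored through 40 h at 37 C.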
Assay [8] in a line: A CellTox Green Cytotoxicity Assay to monitor cytotoxicity in HEK293 cells - 0 hour (AID 1224869). Also: nearly all actives have a fitted effect of over 50% in size. In short, it runs like this: (§1)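 Dead-cell fluorescence measured kinetically: asymmetric cyanine dye, HEK293, 600 cells/well, 5 h settle, 23 nL cpd/DMSO, 37 C, reads 0–40 h every 8 h.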
Assay [9] in a line: qHTS RealTime-Glo MT Cell Viability Assay in HepG2 cells - 40 hour (AID 1224870). Also: nearly all actives have a fitted effect of over 50% in size. In short, it runs like this:
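HepG2 cells mixed with RealTime-Glo MT reagents (NanoLuc plus cell-permeant prosubstrate) were seeded at 600 cells/well, incubated 5 h at 37 C/5% CO2, then pinned with compounds in DMSO; nonlytic luminescence tracked viability during 40 h treatment.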

A short description of assay [10]: A CellTox Green Cytotoxicity Assay to monitor cytotoxicity in HEK293 cells - 40 hour (AID 1224871). Also: nearly all actives have a fitted effect of over 45% in size. Also: potency is read from the fitted curve at half-maximal effect. The essentials:
as §1

Setting [11] is: at 92.4 µM (top of the series) unless noted.
% is scaled to controls: 0 for no effect and ±100 for the full control effect.

For `COc1cc(/C=C/C(=O)O[C@H]2CC[C@]34C[C@]35CC[C@]3(C)[C@@H]([C@H](C)CCC=C(C)C)CC[C@@]3(C)[C@@H]5CC[C@H]4C2(C)C)ccc1O`, the Potency result in [1], in assay [2], in [3], in assay [4], in assay [6] and in assay [7] was “inactive” throughout. Further, the Potency entry in [8], in assay [9] and in assay [10] was “inactive” in each case. Moreover, the activity change, positive = activation in assay [5] (setting [11]) was -5.43% [at 42.5 µM] (inactive).

On to `Cc1cc(O)c(Cl)c(C)c1Cl`, for which the Potency entry in assay [1], in assay [2], in assay [4], in [6], in [7] and in assay [8] was “inactive” each time. In assay [9], the Potency result was “inactive”. In assay [3], the Potency is 101 µM (active). In addition, the activity change, positive = activation in assay [5] (setting [11]) was 1.15% (inactive).

On to `CO[Si](CCCNc1ccccc1)(OC)OC`, for which the Potency entry in [1], in [2], in assay [3], in assay [6], in assay [7] and in [8] was “inactive” throughout. Also, the Potency entry in [9] was “inactive”.

Take `CCC(CN)=C(c1ccccc1)c1ccccc1`: the Potency result in assay [1], in assay [2], in assay [3], in assay [6], in assay [7] and in [8] was “inactive” in each case. Besides, the Potency result in assay [9] and in assay [10] was “inactive” in each case.

As for `CCC1=C[C@@H]2CN(C1)Cc1c([nH]c3ccccc13)[C@@](C(=O)OC)(c1cc3c(cc1OC)N(C)[C@H]1[C@@](O)(C(=O)OC)[C@H](OC(C)=O)[C@]4(CC)C=CCN5CC[C@]31[C@@H]54)C2`, the Potency entry in [1], in assay [2], in assay [3] and in [8] was “inactive” each time. For the same compound, the Potency in assay [4] is 18.8 µM (active); in [7] it was 15.1 nM (active). Moreover, the activity change, positive = activation in assay [5] (setting [11]) was -48.8% [at 42.5 µM] (inactive).

Consider `OCCCCCCCCCCCCBr`, for which the Potency entry in assay [1], in assay [2], in assay [6], in assay [8] and in assay [9] was “inactive” in each case. The Potency in assay [3] was 102 µM (active); in [7] it was 9920 nM (active).

`CCCCN1C(=O)[C@@H]([C@H](O)C2CCCCC2)NC(=O)C12CCN(Cc1ccc(Oc3ccc(C(=O)O)cc3)cc1)CC2`: the Potency result in [1], in assay [2], in assay [3], in assay [6], in [7] and in assay [9] was “inactive” in each case. In assay [10], the Potency result was “inactive”. Also, in assay [5] (setting [11]), the activity change, positive = activation was -19.3% (inactive).

For the compound `CCN(CCC#N)c1ccc(N=Nc2c(Cl)cc([N+](=O)[O-])cc2Cl)cc1`, the Potency entry in [1], in assay [2], in [7], in [8] and in assay [10] was “inactive” each time. In assay [3], the Potency is 56.6 µM (active). For the same compound, the activity change, positive = activation in assay [5] (setting [11]) is -27% (inactive).

As to `C1CCCC1`, the Potency entry in assay [1], in assay [2], in assay [3], in assay [4], in [6] and in assay [7] was “inactive” in each case. Moreover, the Potency entry in [8], in assay [9] and in assay [10] was “inactive” throughout. For the same compound, the activity change, positive = activation in [5] (setting [11]) was 9.59% (inactive).

On to `Cc1cc(=O)oc2cc(N(C)C)ccc12`, for which the Potency result in assay [1], in assay [3], in assay [4] and in assay [9] was “inactive” throughout. Besides, the Potency in [2] was 49 µM (active).

For the compound `CCCC(C)c1ccccc1O` (stereo unspecified), the Potency entry in assay [1], in assay [2], in [6], in [7], in assay [8] and in [9] was “inactive” throughout. The Potency is 80 µM (active) in [3] and 49 µM (active) in assay [10].

Consider `O=[N+]([O-])c1ccccc1Nc1ccccc1`, for which the Potency result in assay [1], in assay [2], in [3], in assay [6], in assay [7] and in assay [8] was “inactive” throughout. Moreover, the Potency entry in assay [9] and in [10] was “inactive” in each case.

As for `Nc1c(Cl)cc(Cl)cc1Cl`, the Potency entry in assay [1], in assay [2], in [3], in [6], in assay [7] and in assay [8] was “inactive” throughout. The Potency result in assay [9] was “inactive”.

With `CCCCCOC(=O)CCCC`, the Potency result in assay [1], in assay [2], in [3], in assay [6], in [7] and in assay [8] was “inactive” each time. Besides, in assay [9], the Potency result is “inactive”.

As to `CCCCCCCCCCC=O`, the Potency entry in assay [1], in assay [2], in assay [3], in assay [4], in [6] and in assay [7] was “inactive” in each case. Moreover, the Potency entry in assay [8], in [9] and in assay [10] was “inactive” throughout. In assay [5] (setting [11]), the activity change, positive = activation was 0.203% (inactive).

For `NC(=O)NS(=O)(=O)c1ccc(N)cc1`, the Potency entry in assay [1], in assay [2], in [3], in assay [6], in assay [7] and in [9] was “inactive” in each case. Moreover, in assay [10], the Potency result is “inactive”.

Turning to `Fc1ccc([C@@H]2CCNC[C@H]2COc2ccc3c(c2)OCO3)cc1`, the Potency entry in assay [1], in assay [2], in assay [3] and in assay [8] was “inactive” throughout.

With `Oc1ccc(Cl)cc1Sc1cc(Cl)ccc1O`, the Potency entry in assay [1] and in [8] was “inactive” throughout. In addition, the Potency in assay [3] is 35.7 µM (active); in assay [4] it was 10.8 µM (active) and 11.9 µM (active); in assay [7] it was 19.5 µM (active) and 23.9 µM (active); in assay [10] it was 38.8 µM (active) and inactive. Moreover, the activity change, positive = activation in assay [5] (at 42.5 µM (top of the series)) is -51.1% (inactive); in [5] (at 92.4 µM (top of the series)) it was -52% (inactive).

In the case of `CCCCN(CCCC)C(=O)N(CCCC)CCCC`, the Potency result in [1], in assay [2], in assay [6], in assay [7], in assay [8] and in [9] was “inactive” each time. The Potency result in assay [10] was “inactive”.

Take `C=C(C)C(=O)OCC[N+](C)(C)C`: the Potency entry in assay [1], in assay [2], in [3], in assay [6], in assay [7] and in assay [8] was “inactive” in each case. The Potency entry in [9] and in [10] was “inactive” in each case.

For the compound `Cc1nc(-c2ccc3c(c2)CCN(CCC2CCC(NC(=O)/C=C/c4ccc(F)cc4)CC2)CC3)no1` (stereo unspecified), the Potency entry in assay [1], in assay [2], in assay [3], in assay [6], in [8] and in assay [9] was “inactive” in each case.

Take `CN(C)c1ccc(SC#N)cc1`: the Potency entry in [1], in assay [2], in assay [3], in assay [6], in [7] and in assay [8] was “inactive” in each case. The Potency result in assay [9] and in [10] was “inactive” in each case.

Regarding `O=C(O)c1c(Cl)cccc1Cl`, the Potency result in assay [1], in assay [2], in assay [3], in assay [6], in [7] and in assay [8] was “inactive” each time. Moreover, the Potency result in [9] and in [10] was “inactive” each time.

In the case of `O=C(c1ccc(O)cc1O)c1ccc(O)cc1O`, the Potency result in assay [1], in assay [2], in [6], in [7], in [8] and in assay [9] was “inactive” each time. In addition, the Potency entry in assay [10] was “inactive”.
